Experimental data as given in ChEMBL document CHEMBL4513141, “CO-ADD screening of NIH (USA) - Clinical Collection” (2021).
Potency and affinity values are given separately.

Columns and labels:
Klebsiella pneumoniae = conditions: Concentration 20 uM; ASSAY_TEST Inhibition of Bacterial Growth; detection method Absorption (OD600); MEDIA CAMHB; plate type 384well; NBS; CORNING #3640; time 18 hr
Candida albicans = conditions: 20 µM
Cryptococcus neoformans = conditions: Concentration 20 uM; ASSAY_TEST Inhibition of Fungal Growth; detection method Resazurin; Absorption (OD600-OD570); plate type 384well; NBS; CORNING #3640

Cc1cnc(NC(=O)C2=C(O)c3ccccc3S(=O)(=O)N2C)s1 [MELOXICAM]
Inhibition (Klebsiella pneumoniae): 2.2%
Inhibition (Candida albicans): 9.71%
Inhibition (Cryptococcus neoformans): -3.68%

CCN(CC)CCOC(=O)c1ccc(N)cc1.Cl [PROCAINE HYDROCHLORIDE]
Inhibition (Klebsiella pneumoniae): 12%
Inhibition (Candida albicans): 3.62%
Inhibition (Cryptococcus neoformans): -2.16%

OCCN1C[C@H](O)[C@@H](O)[C@H](O)[C@H]1CO [MIGLITOL]
Inhibition (Klebsiella pneumoniae): 11.67%
Inhibition (Candida albicans): 2.16%
Inhibition (Cryptococcus neoformans): 1.09%

CC(=O)C1(O)CCC2C3CC(C)C4=CC(=O)C=CC4(C)C3(F)C(O)CC21C (stereo not given)
Inhibition (Klebsiella pneumoniae): 4.1%
Inhibition (Candida albicans): 2.21%
Inhibition (Cryptococcus neoformans): -3.1%

CCCc1nc2c(C)cc(-c3nc4ccccc4n3C)cc2n1Cc1ccc(-c2ccccc2C(=O)O)cc1
Inhibition (Klebsiella pneumoniae): 15%
Inhibition (Candida albicans): 1.9%
Inhibition (Cryptococcus neoformans): -31%

NS(=O)(=O)c1cc(C(=O)O)c(NCc2ccco2)cc1Cl [FUROSEMIDE]
Inhibition (Klebsiella pneumoniae): 9.57%
Inhibition (Candida albicans): 3.34%
Inhibition (Cryptococcus neoformans): -7.53%

Cc1cccc(CN2CCN(C(c3ccccc3)c3ccc(Cl)cc3)CC2)c1.Cl.Cl (stereo not given)
Inhibition (Klebsiella pneumoniae): 10.89%
Inhibition (Candida albicans): 1.13%
Inhibition (Cryptococcus neoformans): -13%

CCN(CC)C(=O)[C@]1(c2ccccc2)C[C@@H]1CN.Cl [1R,2S-MILNACIPRAN HYDROCHLORIDE]
Inhibition (Klebsiella pneumoniae): 12.52%
Inhibition (Candida albicans): 0.44%
Inhibition (Cryptococcus neoformans): -10.1%

CC(C)[C@H](N)C(=O)OCCOCn1cnc2c(=O)nc(N)[nH]c21.Cl [VALACYCLOVIR HYDROCHLORIDE]
Inhibition (Klebsiella pneumoniae): 6.23%
Inhibition (Candida albicans): 3.14%
Inhibition (Cryptococcus neoformans): -5.07%

CC(=O)Nc1nnc(S(N)(=O)=O)s1 [ACETAZOLAMIDE]
Inhibition (Klebsiella pneumoniae): 10.3%
Inhibition (Candida albicans): 4.56%
Inhibition (Cryptococcus neoformans): -2.97%
